For assay [1], the target named is human Vitamin D Receptor (VDR), VDR (gene 7421) (UniProt P11473). Briefly: ATG_VDR_TRANS: Attagene TRANS-FACTORIAL HepG2 Assay for human Vitamin D Receptor (VDR) (AID 2283022; active means hit-call score of the fitted dose curve at least 0.9, where 1 is the maximum). The gist of the method:
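HepG2 cells were transiently transfected with GAL4-UAS reporter units and a chimeric VDR-Gal4 construct, then dosed for 24 hours. Reporter mRNA was quantified by RT-PCR, fluorescent labeling, HpaI digestion and capillary electrophoresis; gain of signal analysed vs DMSO.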

Assay [2] can be described thus: BSK_3C_SRB: Viability Assessment in the BioMAP Diversity Plus: 3C Assay (AID 2283023).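 Further: fitted both ways against DMSO so a hit may be signal rise or drop.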 The conditions noted are these: primary human endothelial cells (HUVEC). Summed up:
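Human umbilical vein endothelial cells in the 3C system, treated 24 h. Total protein measured by 0.1% sulforhodamine B staining after 10% TCA fixation, read at 560 nm; bidirectional fit versus DMSO.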

Read-out in assay [3]: Matrix Metallopeptidase 1 (MMP1), MMP1 (gene 4312)
Briefly: BSK_BE3C_MMP1: BioMAP Diversity Plus: BE3C Assay for Matrix Metallopeptidase 1 (MMP1) Biomarker Activity (AID 2283024). The conditions noted are these: primary human bronchial epithelial cells; actives raise or lower the signal. The gist of the method:
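Dose cells, wait 24 h, run MMP1 ELISA; cells are human bronchial epithelial primaries. Both increases and decreases relative to DMSO counted.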

Assay [4] in a line: BSK_3C_Vis: BioMAP Diversity Plus: 3C Assay for Morphology Visualization (AID 2283025).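 Further: fitted both ways so gain or loss versus DMSO counts.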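 On AC50: light microscopy image of cell morphology used as background control.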 The following applies: primary human endothelial cells (HUVEC). Summed up:
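Endothelial cells from human umbilical vein were treated with test chemicals for 24 h and inspected by light microscopy for changes in cell conformation.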

Read-out in assay [5]: Pselectin, SELP (gene 6403)
Briefly: BSK_4H_Pselectin: BioMAP Diversity Plus: 4H Assay for Pselectin Biomarker Activity (AID 2283026). The following applies: primary human endothelial cells (HUVEC); actives raise or lower the signal. The gist of the method:
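Human vascular endothelium from umbilical vein; P-selectin measured by ELISA at 24 h post-dose, with cytotoxicity checked by sulforhodamine B total-protein staining in parallel cultures (0.1% SRB after 10% TCA fixation, read at 560 nm).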

Assay [6] is described as follows: BSK_4H_SRB: Viability Assessment in the BioMAP Diversity Plus: 4H Assay (AID 2283027).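 Further: cells exposed to compound for 24 h before staining.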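 On AC50: curves fitted both ways versus DMSO so AC50 may be loss or gain.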 The following applies: primary human endothelial cells (HUVEC). Summed up:
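Human umbilical vein endothelial cells were dosed with chemical and, after 24 h, fixed with 10% TCA, stained with 0.1% sulforhodamine B, and read at 560 nm to give total protein as a cytotoxicity measure. Bidirectional fitting relative to DMSO control.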

Assay [7] is described as follows: BSK_BE3C_SRB: Viability Assessment in the BioMAP Diversity Plus: BE3C Assay (AID 2283028).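 On AC50: fitted both ways so AC50 may mark signal gain or loss versus DMSO.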 The conditions noted are these: primary human bronchial epithelial cells. Summed up:
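Human bronchial epithelial primary cells in confluent culture, 24 h after chemical dosing; total protein by 0.1% SRB staining after 10% TCA fixation, read at 560 nm. Bidirectional fitting versus DMSO baseline.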

Read-out in assay [8]: Urokinase-type plasminogen activator receptor (uPAR), PLAUR (gene 5329)
Description: BSK_4H_uPAR: BioMAP Diversity Plus: 4H Assay for Urokinase-type plasminogen activator receptor (uPAR) Biomarker Activity (AID 2283030). The following applies: primary human endothelial cells (HUVEC); actives raise or lower the signal. Summed up:
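Human umbilical vein endothelial cells in the 4H system, 24 h after chemical dosing. Cell-surface uPAR measured by ELISA, fitted in both directions versus DMSO; cytotoxicity checked by SRB total protein in parallel cultures.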

Read-out in assay [9]: Vascular endothelial growth factor receptor 2 (Homo sapiens) (UniProt P35968)
Briefly: BSK_4H_VEGFRII: BioMAP Diversity Plus: 4H Assay for Vascular endothelial growth factor receptor 2 (VEGFR2) Biomarker Activity (AID 2283031).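 On AC50: cell-surface VEGFR2 protein level quantified by ELISA.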 The following applies: primary human endothelial cells (HUVEC); actives raise or lower the signal. The gist of the method:
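Primary human umbilical vein endothelial cells (4H system), 24 h exposure; cell-surface VEGFR2 measured by ELISA. Bidirectional fitting versus DMSO; cytotoxicity checked in parallel by SRB total-protein staining.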

Read-out in assay [10]: Human Leukocyte Antigen - DR isotype (HLADR), HLA-DRA (gene 3122)
Briefly: BSK_BE3C_HLADR: BioMAP Diversity Plus: BE3C Assay for Human Leukocyte Antigen - DR isotype (HLADR) Biomarker Activity (AID 2283032). The following applies: primary human bronchial epithelial cells; actives raise or lower the signal. Summed up: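 Signal came from an ELISA for HLA-DR in human bronchial epithelial primary cells harvested 24 h after treatment; gain- and loss-of-signal fitting used DMSO controls as reference.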

Read-out in assay [11]: Vascular cell adhesion molecule 1 (VCAM1), VCAM1 (gene 7412)
Briefly: BSK_4H_VCAM1: BioMAP Diversity Plus: 4H Assay for Vascular cell adhesion molecule 1 (VCAM1) Biomarker Activity (AID 2283033).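 On outcome: cell-surface VCAM-1 protein measured by ELISA.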 The conditions noted are these: primary human endothelial cells (HUVEC); actives raise or lower the signal. The gist of the method: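 Endpoint derived from bidirectional fitting against DMSO controls of VCAM-1 ELISA signal in umbilical vein endothelial cells sampled at 24 h following treatment.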

Read-out in assay [12]: Interferon-gamma inducible Protein 10 (IP10), CXCL10 (gene 3627)
Briefly: BSK_BE3C_IP10: BioMAP Diversity Plus: BE3C Assay for Interferon-gamma inducible Protein 10 (IP10) Biomarker Activity (AID 2283034). The conditions noted are these: primary human bronchial epithelial cells; actives raise or lower the signal. The gist of the method:
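Using primary human bronchial epithelial cultures, the assay captures IP-10 by ELISA one day (24 h) after exposure. Parallel SRB staining of total protein flags overt cytotoxicity. Fits run bidirectionally relative to DMSO.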

Read-out in assay [13]: Monokine induced gamma interferon (MIG), CXCL9 (gene 4283)
Briefly: BSK_BE3C_MIG: BioMAP Diversity Plus: BE3C Assay for Monokine induced gamma interferon (MIG) Biomarker Activity (AID 2283035). The conditions noted are these: primary human bronchial epithelial cells; actives raise or lower the signal. Summed up: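 ELISA read-out of MIG in human lung bronchial epithelial primary cultures, 24 h post-dosing. Bidirectional curve fit vs DMSO baseline.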

Read-out in assay [14]: Transforming growth factor beta 1 (TGFb1), TGFB1 (gene 7040)
Description: BSK_BE3C_TGFb1: BioMAP Diversity Plus: BE3C Assay for Transforming growth factor beta 1 (TGFb1) Biomarker Activity (AID 2283036;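 on outcome: TGF-b1 protein level measured by ELISA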). The conditions noted are these: primary human bronchial epithelial cells; actives raise or lower the signal. Summed up:
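In this human primary bronchial epithelial system, an ELISA quantified TGF-b1 one day after dosing. Endpoint changes in either direction were fitted relative to DMSO.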

Read-out in assay [15]: urokinase plasminogen activator (uPA), PLAU (gene 5328)
Description: BSK_BE3C_uPA: BioMAP Diversity Plus: BE3C Assay for urokinase plasminogen activator (uPA) Biomarker Activity (AID 2283038).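 On outcome: uPA protein level quantified by ELISA in cell cultures; uPA read one day after compound addition.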 The conditions noted are these: primary human bronchial epithelial cells; actives raise or lower the signal. Summed up: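 Primary human bronchial epithelial cells, uPA measured by ELISA 24 h after dosing. Bidirectional change relative to DMSO; cytotoxicity checked in parallel cultures by sulforhodamine B total-protein staining.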

Read-out in assay [16]: Urokinase-type plasminogen activator receptor (uPAR), PLAUR (gene 5329)
Description: BSK_BE3C_uPAR: BioMAP Diversity Plus: BE3C Assay for Urokinase-type plasminogen activator receptor (uPAR) Biomarker Activity (AID 2283039).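 On outcome: cells exposed to compound for one day before measurement.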 The conditions noted are these: primary human bronchial epithelial cells; actives raise or lower the signal. Summed up:
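A uPAR ELISA serves as the readout, taken 24 h after treating primary human bronchial epithelial cells. Responses in either direction are fitted against DMSO, which defines baseline activity.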

Read-out in assay [17]: Interleukin-6 (IL6), IL6 (gene 3569)
Description: BSK_CASM3C_IL6: BioMAP Diversity Plus: CASM3C Assay for Interleukin-6 (IL6) Biomarker Activity for (AID 2283040). The following applies: primary human coronary artery smooth muscle cells; actives raise or lower the signal.

Read-out in assay [18]: Tissue plasminogen activator (tPA), PLAT (gene 5327)
Description: BSK_BE3C_tPA: BioMAP Diversity Plus: BE3C Assay for Tissue plasminogen activator (tPA) Biomarker Activity (AID 2283041).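 On outcome: tPA level quantified by ELISA one day after compound addition.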 The following applies: primary human bronchial epithelial cells; actives raise or lower the signal. The gist of the method:
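Bidirectional curve fitting relative to DMSO defined activity, with tPA detected by ELISA in chemically treated human bronchial epithelial primary cells at 24 hours.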

Read-out in assay [19]: Thrombomodulin, THBD (gene 7056)
Description: BSK_3C_Thrombomodulin: BioMAP Diversity Plus: 3C Assay for Thrombomodulin Biomarker Activity (AID 2283029). The following applies: primary human endothelial cells (HUVEC); actives raise or lower the signal. The gist of the method:
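Thrombomodulin ELISA, human primary HUVEC, 24 h post-dose; data fitted in both directions relative to DMSO.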

Read-out in assay [20]: Plasminogen activator inhibitor-1 (PAI1), SERPINE1 (gene 5054)
Description: BSK_BE3C_PAI1: BioMAP Diversity Plus: BE3C Assay for Plasminogen activator inhibitor-1 (PAI1) Biomarker Activity (AID 2283037). The following applies: primary human bronchial epithelial cells; actives raise or lower the signal. Summed up:
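PAI-1 biomarker levels in treated human bronchial epithelial cells are determined by ELISA at 24 h. Both increases and decreases relative to DMSO are fitted.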

Several values for one entry are separate records, joined by “and”; a condition that tells them apart may be missing. Equal entries are not always repeated. Records with an inconclusive call do not appear. The source holds several records for some structures; these can differ, active in one and inactive in another. Activity calls are given as the source filed them. How the source made its calls, unless noted: active means hit-call score of the fitted dose curve at least 0.9, where 1 is the maximum; inactive means score below 0.9.

Chain of human Vitamin D Receptor (VDR), VDR (gene 7421) (P11473 whole entry, looked up, the tested form may be a part): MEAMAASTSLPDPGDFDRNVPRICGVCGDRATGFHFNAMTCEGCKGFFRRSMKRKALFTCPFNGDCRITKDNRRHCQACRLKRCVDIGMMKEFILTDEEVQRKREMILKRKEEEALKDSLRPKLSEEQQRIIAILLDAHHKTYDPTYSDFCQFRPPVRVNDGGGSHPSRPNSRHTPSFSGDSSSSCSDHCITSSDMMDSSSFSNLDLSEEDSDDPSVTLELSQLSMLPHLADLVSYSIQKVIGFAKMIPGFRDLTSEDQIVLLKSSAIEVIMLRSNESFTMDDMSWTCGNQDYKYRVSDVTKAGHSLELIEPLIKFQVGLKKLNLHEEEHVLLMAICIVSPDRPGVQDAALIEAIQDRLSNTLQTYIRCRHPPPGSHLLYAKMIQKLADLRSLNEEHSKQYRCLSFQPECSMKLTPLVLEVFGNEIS

As for `O=C(c1ccccc1)C1CCCCC1`, the result in assay [1], in [2], in assay [3], in [4], in [5] and in [6] was inactive. For the same compound, the outcome in assay [7], in assay [8], in assay [9], in assay [10], in assay [11] and in assay [12] was inactive. The result in assay [13], in [14], in assay [15], in [16] and in assay [17] was inactive. Besides, the AC50 in [18] is 33.3 µM (active).
For the compound `O=C(c1ccc(O)cc1O)c1ccc(O)cc1O`, the compound was called inactive in [1], in assay [2], in assay [3], in assay [4], in [5] and in assay [6]. For the same compound, the result in assay [7], in assay [19], in assay [8], in assay [9], in [10] and in assay [11] was inactive. Moreover, the result in assay [13], in [14], in assay [15], in assay [16], in assay [17] and in [18] was inactive. For the same compound, in assay [12], the AC50 is 30.5 µM (active).
Regarding `N#CSCSc1nc2ccccc2s1`, the compound was classed as inactive in [1], in assay [7], in assay [14] and in [18]. Moreover, the AC50 in assay [2] is 5.31 µM (active) and 5.24 µM (active); in assay [3] it was 7.12 µM (active) and 11.3 µM (active); in assay [4], 4.4 µM (active) and 4.82 µM (active); in assay [5], 1.24 µM (active) and 5.49 µM (active); in [6], 3.51 µM (active) and 10.6 µM (active); in assay [7] it was 5.15 µM (active). The AC50 in [8] is 5.3 µM (active) and 6.65 µM (active); in assay [9] it was 5.06 µM (active) and 5.42 µM (active); in [10], 6.17 µM (active) and 12.1 µM (active); in assay [11], 5.21 µM (active) and 12.8 µM (active); in [12] it was 9.03 µM (active) and 11.8 µM (active); in assay [13], 9.86 µM (active) and 12.2 µM (active). The AC50 in assay [14] was 11.2 µM (active); in [20], 4.99 µM (active) and 11.8 µM (active); in assay [15] it was 6.61 µM (active) and 12.1 µM (active); in assay [16] it was 5.42 µM (active) and 11.5 µM (active); in assay [17], 8.6 µM (active) and 36.5 µM (active); in assay [18], 5.25 µM (active).
With `CC(C)CCCCCCc1ccc(O)cc1`, in assay [1], the outcome was inactive. Further, the AC50 was 9.24 µM (active) in assay [2]; 32 µM (active) in [3]; 5.31 µM (active) in assay [4]; 9.15 µM (active) in assay [5]; 6.94 µM (active) in assay [6]; 36 µM (active) in assay [7]. The AC50 was 9.57 µM (active) in assay [8]; 5.29 µM (active) in [9]; 26.2 µM (active) in assay [10]; 7.96 µM (active) in [11]; 14.7 µM (active) in [12]; 33.4 µM (active) in assay [13]. Besides, the AC50 in [14] is 26.2 µM (active); in assay [20] it was 31 µM (active); in assay [15], 31.6 µM (active); in assay [16] it was 33.3 µM (active); in [17], 36.9 µM (active); in [18], 14.5 µM (active).
Take `CSC(=O)c1cccc2nnsc12`: the compound was called inactive in [1], in assay [2], in assay [3], in assay [4], in assay [5] and in assay [6]. Moreover, the result in assay [7], in [8], in assay [9], in assay [10], in [11] and in assay [12] was inactive. Further, the result in assay [13], in assay [14], in [15], in [16], in assay [17] and in assay [18] was inactive.
For the compound `CCOC(=O)c1ccc(O)cc1`, the compound was called inactive in assay [1], in assay [2], in [3], in assay [4], in assay [5] and in assay [6]. In addition, the result in assay [7], in assay [8], in assay [9], in assay [10], in assay [11] and in assay [12] was inactive. The result in [13], in assay [14], in assay [20], in [15], in assay [16] and in assay [17] was inactive. The result in assay [18] was inactive.

(Values after PubChem BioAssay (EPA / NIEHS).)
